# Only some compounds are listed: those with a hit (about 21% of all), similar ones and a draw of the others.
# Pf growth 96h: P. falciparum growth inhibition at 96 hour, primary screen for plastid delayed-death inhibitors. P. falciparum luciferase reporter growth, 96 h. Potency, µM (highest dose often 28.7 µM), without a hit: top-dose activity change, negative = inhibition, hits mostly inhibitors. hit rate 6.9% among 320,000; active = well fitted inhibition curve with a large enough effect; inconclusive = small, poorly fitted or top-dose-only effect, or another doubt; inactive = no such curve, though single readings can be large or run the other way; also: potency is read from the fitted curve at half-maximal effect; % is scaled to controls: 0 for no effect and ±100 for the full control effect
#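 Luminescence readout: decreased luciferase signal marks inhibited growth of reporter-expressing P. falciparum in infected red cells (2% hematocrit, 0.05% parasitemia final), exposed to compound two generations (96 h, 37 C, 5% CO2).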
# Shiga inhibitor: blocks Shiga toxin action in Vero cells; Vero cells, Shiga toxin protein synthesis inhibition reporter; inhibition, % at 38.7 µM; hit rate 9.2% among 290,000; AID 2315; in the data active = inhibition mostly above about 28%, no sharp cut-off; inactive = mostly below about 43%; also: 0% is about no effect
# SARS PLP yeast: SARS-CoV PLP inhibition in yeast. S. cerevisiae expressing SARS-CoV PLpro, growth rescue. Potency, µM (doses to about 32.9 µM), without a hit: top-dose activity, positive = growth rescue, hits mostly activators. hit rate 0.19% among 330,000. AID 485353; also: potency is read from the fitted curve at half-maximal effect; 0% is about no effect; nearly all actives have a fitted effect of over 55% in size
# Cycloheximide cs: affects cycloheximide protein synthesis inhibition readout, counter-screen; AID 2314; cell reporter, cycloheximide protein synthesis inhibition counterscreen; max response, %; hit rate 12% among 300,000; in the data active = max response mostly above about 13%, no sharp cut-off; inactive = mostly below about 14%; also: read at 38.3 µM for the half of the compounds with a filed dose; 0% is about no effect
# Pf growth 48h: P. falciparum growth inhibition at 48 hours (one generation); P. falciparum luciferase growth in erythrocytes, 48 h; Potency, µM (top dose mostly 28.7 µM), for the others: top-dose activity change, negative = inhibition, hits mostly inhibitors; hit rate 5.9% among 310,000; AID 504832; active = well fitted inhibition curve with a large enough effect; inconclusive = small, poorly fitted or top-dose-only effect, or another doubt; inactive = no such curve, though single readings can be large or run the other way; also: potency is read from the fitted curve at half-maximal effect; % is scaled to controls: 0 for no effect and ±100 for the full control effect
#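 Erythrocytes infected with P. falciparum carrying an integrated firefly luciferase reporter (2% hematocrit, 0.1% parasitemia final) were exposed to compounds in RPMI 1640 with 0.5% Albumax at 37 C, 5% CO2. Growth inhibition was scored as reduced luminescence.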
# NS1 inh: influenza NS1 inhibition; hit rate 0.4% among 270,000; Potency, µM (series often up to 46.1 µM), inactives show at the top dose activity, positive = more growth; also: potency is read from the fitted curve at half-maximal effect; actives are rising curves; nearly all actives have a fitted effect of over 50% in size
#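 Recovery from NS1-induced slow growth read by OD600 in budding yeast switched to galactose assay medium (pH 6.0, -URA) at 1:100 dilution. Compound 23 nl per well; the matching strain lacking NS1 serves as control.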
# Numbers without * were called inactive; ? = inconclusive; . = no result given; + = active, no number. Unless noted, calls follow the shape of the full dose curve.
SMILES,Pf growth 96h,Shiga inhibitor,SARS PLP yeast,Cycloheximide cs,Pf growth 48h,NS1 inh
COc1ccc(-c2c(-c3cc(OC)cc(OC)c3)n(C)c3ccc(-c4ccc5c(c4)OCCO5)cc23)cc1,.,.,6%,.,.,.
COc1ccc(-n2c(C)cc(C(=O)C[N+]34CCN(CC3)CC4)c2C)cc1,5.9µM*,3,0%,-2,-16%,.
Cc1occc(=O)c1OC(=O)Nc1ccccc1,.,39,4%,13,22%,5%
Cn1c(=NC(=O)CS(=O)(=O)c2ccccc2)sc2cc([N+](=O)[O-])ccc21,?,.,-4%,.,12µM*,.
CC(=O)c1sc(NC(=O)c2ccco2)nc1-c1ccccc1,108%,65*,1%,21*,.,-1%
CCNC(=S)N(CCc1cccc(C)c1)Cc1cc2cc(OC)c(OC)cc2[nH]c1=O,-5%,-5,18%,8,?,13%
CN=C1S/C(=C\c2cc(C)n(-c3ccccc3F)c2C)C(=O)N1C,-41%,96*,-33%,44*,-82%,-34%
CCN1CCN(c2ccc(NC(=O)c3cccnc3)cc2Cl)CC1,.,16,6%,11*,31%,-8%
C#CCOCCOCCOCCNc1nc(N2CCN(C(=O)CCCCCCCCCCNC(=O)[C@H](CO)n3cc(CCCSC)nn3)CC2)nc(N2CCN(C(=O)CCCCCCCCCCNC(=O)[C@H](CCCCN)n3cc(CCO)nn3)CC2)n1,.,.,1%,.,.,.
CC1CN=C(Nc2cccc3ccccc23)S1 (stereo not given),15%,37,5%,19*,11%,-14%
C#CCOCCOCCOCCNc1nc(N2CCN(C(=O)CCCCCCCCCCNC(=O)[C@H]([C@@H](C)CC)n3cc(CCCCN=C(N)N)nn3)CC2)nc(N2CCN(C(=O)CCCCCCCCCCNC(=O)[C@H](CCCCN)n3cc(C)nn3)CC2)n1,4.7µM*,.,3%,.,3.7µM*,.
COc1ccc(NC(=O)C2CCCN(c3ncccn3)C2)cc1 (stereo not given),-3%,92*,0%,30*,59%,-3%
C#CCOCCOCCOCCNc1nc(N2CCN(C(=O)CCCCCCCCCCNC(=O)[C@@H](CCSC)n3cc(CCO)nn3)CC2)nc(N2CCN(C(=O)CCCCCCCCCCNC(=O)[C@H](CCSC)n3cc(CCO)nn3)CC2)n1,0.29µM*,.,-13%,.,0.33µM*,.
CCOc1ccc2[nH]cc(C(=O)N3CCN(CC)CC3)c(=O)c2c1,-21%,7,0%,8,?,-8%
CN(CC(=O)Nc1ccc(Cl)c(S(=O)(=O)N(C)C)c1)Cc1ccccc1,?,73*,5%,40*,-6%,11%
COC(=O)C1=C(C)N=C2SC(C#N)=C(N)N2C1c1cc(OC)c(OC)c(OC)c1 (stereo not given),?,-4,6%,-3,?,4%
COc1cccc(CN2CCN(c3ccc(F)cc3)C2=O)c1,?,33,-1%,34*,34%,4%
Cc1ccc(-c2cc(C(=O)O)c3ccccc3n2)s1,2%,25,-3%,23,16%,3%
O=C1c2ccccc2C(=O)c2cc(S(=O)(=O)Nc3cccc4cccnc34)ccc21,.,17,.,7,.,.
CCOc1ccc(N2C(=O)/C(=C/c3ccco3)N(C)C2=S)cc1,2.1µM*,-7,3%,-4,8%,19%
Cc1c(N/C(=N/S(=O)(=O)c2ccc(Cl)cc2)c2ccccc2)c(=O)n(-c2ccccc2)n1C,3%,7,9%,13,-5%,2%
CC(C)(C)c1ccc(/C=N/Nc2cccc(C(=O)O)c2)cc1,7%,+,2%,104*,339%,.
Cc1cc(=O)n2nc(N3CCC(C(=O)NCc4cccc(Cl)c4)CC3)sc2n1,-19%,2,-2%,-7,?,11%
Cc1nc(SCc2ccc(F)cc2)c2oc3ccccc3c2n1,-13%,1,0%,1,-5%,3%
CNC(=S)NNC(=O)c1cccc(N(C)C)c1,19%,-2,0%,-1,-3%,1%
SMILES,Pf growth 96h,Shiga inhibitor,SARS PLP yeast,Cycloheximide cs,Pf growth 48h,NS1 inh
COC(=O)c1ccccc1NC(=O)CSc1nc(N)cc(=O)[nH]1,?,2,1%,-4,13%,2%
COc1ccc(OC)c(Nc2nc(N)c([N+](=O)[O-])c(N3CCOCC3)n2)c1,?,-8,1%,1,?,-2%
Cc1ccc(C(=O)N2CCCCCC2)cc1S(=O)(=O)Nc1ccccc1,3%,-15,-2%,2,-7%,-5%
COc1ccc(NC(=O)c2[nH]c(C)c(C(C)=O)c2C)cc1,241%,79*,-2%,42*,96%,-1%
CCN(C(=O)CN1CCN(C)CC1)c1c(N)n(Cc2ccccc2)c(=O)[nH]c1=O,-17%,.,-4%,.,3%,.
Cc1sc(N/N=C/c2cccs2)nc1-c1ccccc1,?,84*,2%,43*,37%,16%
